# SW480 rerep: A quantitative high throughput screen for small molecules that induce DNA re-replication in SW480 colon adenocarcinoma cells | SW480 DNA re-replication, Hoechst DNA content imaging, 48 h | Potency, µM (series often up to 46.1 µM), for the others: at the highest dose re-replication activation, hits mostly activators | actives 1.8% (n = 340,000) | AID 624297, 2012; note: % of control where 0% means no effect; nearly all actives have a fitted effect of over 55% in size
#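 Hoechst fluorescence of nuclei (405 nm excitation, 500-530 nm emission) measured by plate-scanning imager after 48 hr compound exposure at 37 C; re-replication scored as increased number of nuclei with elevated intensity.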
# KB-V1 MDR tox: qHTS assay for MDR1-selective chemotherapeutics: Primary screen using the drug-selected MDR subline cells KB-V1. KB-V1 MDR cells viability, CellTiter-Glo, 72 h. Potency, µM (top dose mostly 46.1 µM), most hits filed as cytotoxic. actives 3.4% (n = 400,000); note: % is set by controls: 0 for no effect and ±100 for the full control effect; nearly all actives have a fitted effect of over 60% in size
#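 KB-V1 MDR subline cells in DMEM (phenol-red free, 10% FBS) exposed to compounds in qHTS concentration series for 72 h at 37 degrees C. Viability read by CellTiter-Glo luminescence; concentration-effect curves fitted after normalization and correction.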
# ELG1 repair inh: qHTS screen for small molecules that inhibit ELG1-dependent DNA repair in human embryonic kidney (HEK293T) cells expressing luciferase-tagged ELG1. actives 2.3% (n = 330,000). Potency, µM (top dose mostly 46.1 µM), inactives show top-dose activity change, negative = inhibition, usual class: inhibitors. HEK293T ELG1-luciferase reporter, luminescence, 16 h; DNA damage induced by 5-fluorouridine; note: % is set by controls: 0 for no effect and ±100 for the full control effect; nearly all actives have a fitted effect of over 55% in size
#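 Cells (2,000 per well) received 5-fluorouridine plus test compound or DMSO and were incubated 16 hr at 37 °C, 5% CO2. Luciferase activity was read by luminescence 30 min after ONE-Glo addition; signal suppression marked inhibition of damage-induced ELG1 function.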
# MCF10A rereplic: A quantitative high throughput screen for small molecules that induce DNA re-replication in MCF 10a normal breast cells; MCF 10A DNA re-replication, Hoechst nuclear intensity, 48 h; Potency, µM (highest dose often 46.1 µM), for inactives: top-dose activity, positive = re-replication, actives largely listed as activators; actives 2.9% (n = 350,000); note: % of control where 0% means no effect; nearly all actives have a fitted effect of over 50% in size
# KB-3-1 tox: qHTS assay for MDR1-selective chemotherapeutics: Primary screen using the parental adenocarcinoma cell KB-3-1 | AID 1347075, 2019 | actives 1.4% (n = 400,000) | Potency, µM (top dose mostly 46.1 µM), actives largely listed as cytotoxic | KB-3-1 viability, CellTiter-Glo ATP luminescence, 72 h; note: % is set by controls: 0 for no effect and ±100 for the full control effect; nearly all actives have a fitted effect of over 60% in size
#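 Viability of parental KB-3-1 cells, measured by CellTiter-Glo luminescence, followed a 72 h incubation at 37 °C with pinned compounds in phenol-red-free DMEM containing 10% FBS.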
# Active calls of the source: *; i = inactive; ? = inconclusive; nt = not tested or not shown. Only some compounds are listed: those with a hit (about 8.1% of all), similar ones and a draw of the others. Calls come from the whole dose curve; as a rule, active = well fitted curve in the direction sought with a large enough effect; inconclusive = small, poorly fitted or top-dose-only effect, or another doubt; inactive = no such curve, though single readings can be large; an effect the other way counts as inactive or inconclusive. Potency is the fitted concentration of half-maximal effect.
SMILES,SW480 rerep,KB-V1 MDR tox,ELG1 repair inh,MCF10A rereplic,KB-3-1 tox
COc1ccc(OC2C(=O)N(Cc3ccc(F)cc3)C2c2cc(OC)c(OC)c(OC)c2)cc1 (stereo not given),0%,i,-10%,0%,i
CC(C)(C)OC(=O)NCC(=O)NCC(=O)OCc1ccccc1,-1%,i,-1%,0%,i
CCC(C)(C)NC(=O)C(c1sccc1C)N(Cc1ccco1)C(=O)c1csnn1 (stereo not given),-8%,i,-14%,5%,i
CCCN(CC(=O)Nc1ccccc1OC)C(=O)C1CCCC1,-5%,?,4%,0%,i
COc1cccc(CN2CCN(Cc3cccc(Oc4ccccc4)c3)CC2)c1OC,23µM*,i,-5%,15µM*,i
COc1ccc(C2Nc3ccccc3C(=O)N2Cc2ccco2)cc1COc1ccc([N+](=O)[O-])cc1 (stereo not given),4%,i,?,8%,i
O=C1c2cccc3cccc(c23)C(=O)N1c1cccnc1,3%,i,1%,18µM*,i
O=C(c1cccs1)n1nc(-c2ccccc2)nc1NCc1ccc(F)cc1,1%,13µM*,-5%,72%,?
COc1cccc(N=c2oc3cc(O)ccc3cc2C(=O)NCC2CCCO2)c1 (stereo not given),5%,i,4.1µM*,?,i
Cc1cccc(NC(=O)c2nc[nH]c2C(=O)Nc2cc(Br)ccc2F)c1,nt,?,nt,nt,i
CCN(CC)S(=O)(=O)c1ccc(O)c(NC(=O)COc2ccc(S(=O)(=O)N3CCOCC3)cc2)c1,2%,i,nt,?,?
Cc1ccc(-c2cc(C(=O)NCCCN3CCOCC3)c3ccc(Cl)c(C)c3n2)cc1,21µM*,i,-7%,?,i
COc1ccccc1CNC(=O)Nc1nnc(-c2ccncc2)s1,nt,i,nt,nt,?
Cc1csc2nc(O)c(C(=O)NC3CCCCC3C)c(=O)n12 (stereo not given),-361%,?,18%,17%,?
CCOC(=O)c1[nH]c2ccc(F)cc2c1NC(=O)c1cc(OC)c(OC)c(OC)c1,-7%,i,7.3µM*,13%,?
CCc1cc2c(Sc3nc4ccccc4s3)ncnc2s1,?,?,-13%,?,12µM*
Cc1nc2ccc(NS(=O)(=O)c3cccc([N+](=O)[O-])c3)cc2s1,2%,i,?,-6%,i
C=CCSc1nc2c(c(=O)[nH]c(=O)n2C)n1C/C=C(/C)Cl,-8%,13µM*,-14%,16%,i
COCCn1c(=NC(=O)c2ccc(S(=O)(=O)N3CCCc4ccccc43)cc2)sc2cc(S(C)(=O)=O)ccc21,?,1.8µM*,-9%,?,i
COC(=O)c1[nH]c2c(c1C)C(=O)CC(c1ccccc1)C2 (stereo not given),17%,0.58µM*,5%,13%,1.3µM*
CC(C)c1nc(N2CCN(C(=O)c3ccccc3)CC2)c(C#N)c2c1COC(C)(C)C2,17%,?,?,?,?
CN(c1ccccc1)S(=O)(=O)c1ccc(Cl)c(C(=O)Nc2nc3ccccc3[nH]2)c1,16%,?,23µM*,?,?
CN(C)c1ccc(-c2ccnc3c2CC(C)(C(=O)Nc2ccc(Cl)c(C(F)(F)F)c2)O3)cc1 (stereo not given),nt,?,nt,nt,16µM*
NC(=O)c1sc2nc3c(c(-c4ccco4)c2c1N)CCCC3,29%,?,9.2µM*,13%,i
Nc1c(Br)cc(Br)c2c1-c1ccc([N+](=O)[O-])cc1C2,5%,?,nt,4%,i
SMILES,SW480 rerep,KB-V1 MDR tox,ELG1 repair inh,MCF10A rereplic,KB-3-1 tox
N#Cc1c(Nc2ccccc2)[n+]([O-])c2ccc(Cl)cc2[n+]1[O-],2.9µM*,i,nt,16%,?
Cc1cc(Cl)ccc1NC(=O)C1COc2ccccc2O1 (stereo not given),0%,i,?,1%,i
O=C(C[C@H]1C/C=C\CC[C@H](Cc2ccc(F)cc2)C(=O)O[C@@H](c2ccccc2)CNC1=O)N[C@H](CO)Cc1ccccc1,-1%,i,21µM*,?,?
O=C(COC(=O)c1ccc2ncsc2c1)NC(=O)C1CCCCC1,nt,i,nt,nt,i
CCCN1C(=O)/C(=C/c2ccc3c(c2)OCO3)NC1=S,5%,?,?,?,i
O=C(NNC(=O)c1ccccc1Cl)c1cc2cc(OC(F)(F)F)ccc2[nH]1,-1%,i,-5%,0%,i
Cc1cnnn1-c1ccc(C(=O)CCl)cc1,?,i,-9%,29µM*,?
CCN(CC(=O)Nc1c(F)cccc1F)C(=O)CCCc1nc2ccccc2c(=O)[nH]1,-2%,i,16%,6%,i
O=C(NCCC1=CCCCC1)c1ccc(Cl)c(S(=O)(=O)N2CCOCC2)c1,2%,i,?,18%,i
CCCCCCOc1ccc(NC(=O)CC2C(=O)N(CC)C(=S)N2Cc2ccco2)cc1 (stereo not given),?,i,?,18µM*,?
CSc1ccccc1C(=O)N(C)C(c1ccccc1)c1ccccc1,20%,?,?,?,i
Clc1ccccc1-c1nnc2sc(-c3ccncc3)nn12,-3%,i,?,0%,i
Oc1ccc(/C=C/c2ccnc3ccccc23)cc1,18%,i,-2%,21µM*,?
COc1ccc(C(=O)CCC(=O)Nc2cccc(Cl)c2)cc1,2%,i,-11%,-2%,i
O=C(c1coc2ccc(O)c(CN3CCOCC3)c12)C1CC1,-7%,i,-10%,0%,i
Cc1ccc(Nc2nc(N)nc(CN3CCN(Cc4ccc5c(c4)OCO5)CC3)n2)cc1C,1%,?,13µM*,5%,i
COc1cccc2[nH]c3c(N4CCC(C)CC4)ncnc3c12,-1%,?,?,17%,?
CCN(CC)c1ccc2cc(-c3nc4ccccc4[nH]3)c(=O)oc2c1,5.2µM*,?,?,4.1µM*,?
CS/C(N)=N/N=C/c1cc(C)ccc1O,15µM*,i,?,1%,i
COc1ccc(C(C)=O)cc1Cn1c(C)c(C(=O)NCCC#N)sc1=O,nt,i,nt,nt,i
CCC[C@@H]1C=C(C(=O)OCC)[C@H](c2ccccc2)N1S(=O)(=O)c1ccc(C)cc1,nt,i,nt,nt,?
Brc1ccc(OCc2ccccc2)c(CNCc2ccncc2)c1,?,16µM*,?,?,?

# Bioassay records as filed in PubChem.
